Several values for one entry are separate records, joined by “and”; a condition that tells them apart may be missing. Identical values can stand only once. In all, about 16,000 compounds went through this assay and about 5,700 (36%) were called active. Roughly 24% stayed inconclusive and do not appear here. Calls follow the shape of the dose curve; as a rule, active = well fitted curve in the direction sought with a large enough effect; inconclusive = small, poorly fitted or top-dose-only effect, or effect the other way; inactive = no such curve, though single readings can be large or run the other way. Some of the results follow.
Each molecule was assayed against Cytochrome P450 1A2 (Homo sapiens) (UniProt P05177) (assay: Cytochrome panel assay with activity outcomes). Conditions: recombinant CYP, pro-luciferin dealkylation, luminescence, p450-cyp1a2; series mostly up to 57.1 µM.
% is scaled to controls: 0 for no effect and ±100 for the full control effect.

Cytochrome P450 1A2 (Homo sapiens), sequence (P05177 whole entry, looked up): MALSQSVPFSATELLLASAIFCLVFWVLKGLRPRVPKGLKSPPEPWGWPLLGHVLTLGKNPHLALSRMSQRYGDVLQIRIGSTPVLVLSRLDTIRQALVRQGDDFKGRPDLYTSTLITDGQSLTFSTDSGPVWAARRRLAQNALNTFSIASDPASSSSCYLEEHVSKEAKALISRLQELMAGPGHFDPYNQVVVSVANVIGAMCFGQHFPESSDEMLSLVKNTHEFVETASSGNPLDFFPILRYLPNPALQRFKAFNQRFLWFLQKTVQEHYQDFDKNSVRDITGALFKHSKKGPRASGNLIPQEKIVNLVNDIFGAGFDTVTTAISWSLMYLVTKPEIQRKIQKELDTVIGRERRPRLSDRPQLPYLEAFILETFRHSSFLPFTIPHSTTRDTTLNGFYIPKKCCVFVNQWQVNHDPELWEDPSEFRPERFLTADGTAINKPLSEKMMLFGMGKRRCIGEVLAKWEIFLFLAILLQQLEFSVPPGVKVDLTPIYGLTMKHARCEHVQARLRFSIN

AC50, inactive:
O=c1cc(CSc2ccccc2)[nH]c(=S)[nH]1
Cc1nc2ccccc2n1CC(=O)N/N=C\c1ccccn1
C[C@@](N)(Cc1ccc(O)cc1)C(=O)O
Cc1cccc(Nc2cc(Cl)nc(SCC(=O)O)n2)c1C
COc1cc(C(=O)Nc2ccc(-c3nnc(-c4ccco4)o3)cc2)cc(OC)c1OC
Cc1ccc(C)c(-n2c(Cc3cc(=O)[nH]c(=O)[nH]3)nnc2SCC(=O)NCC2CCCO2)c1 (stereo unspecified)
NCC1CCC(C(=O)O)CC1 (stereo unspecified)
CCC(=O)O[C@@H]1[C@H](C)O[C@H](O[C@H]2[C@@H](N(C)C)[C@H](O)[C@@H](O[C@@H]3[C@@H](CC=O)C[C@@H](C)[C@@H](O)/C=C\C=C/C[C@@H](C)OC(=O)C[C@@H](OC(=O)CC)[C@H]3OC)O[C@H]2C)C[C@]1(C)O
Cc1ccc(-n2ncc3c(=O)n(CC(=O)NCC4CCCO4)cnc32)cc1 (stereo unspecified)
N#Cc1cccc(NC(=O)N2CCC3(CC2)CCN(C(=O)c2csnn2)CC3)c1
CC(C)CN1CC2(CCN(C(=O)c3cccc(F)c3)CC2)C1
CNc1oc(C)nc1S(=O)(=O)c1ccc(C)cc1
N#Cc1cccc(C(c2nnnn2C2CCCC2)N2CCCCCC2)c1 (stereo unspecified)
C[C@@H]1c2cccc(O)c2C(O)=C2C(=O)[C@@]3(O)C(O)=C(C(N)=O)C(=O)[C@@H](N(C)C)[C@@H]3[C@@H](O)[C@@H]21
CC(C)CN1CCC2(CC1)CCN(C(=O)c1cccn1C)CC2
CCCN(C(=S)Nc1ccccc1)C1CCS(=O)(=O)C1 (stereo unspecified)
CC(C)c1ccc(N(C(=O)C(F)(F)F)C(C(=O)NC2CCCCC2)c2ccncc2)cc1 (stereo unspecified)
CCCC(=O)Nc1ccc2nc(SCC(=O)Nc3ccc(N4CCOCC4)c(Cl)c3)sc2c1
CCCc1nn2c(=O)c(C(c3ccc(C)cc3)c3c(O)nc4sc(CCC)nn4c3=O)c(O)nc2s1
O=C(NCc1ccccc1)C(c1ccc(F)cc1)N(Cc1ccco1)C(=O)c1ccccn1 (stereo unspecified)
Cc1nc(C(=O)Nc2cccc(Cl)c2Cl)nn1-c1cc(OC(C)C)c(Cl)cc1Cl
COC(=O)N1CCC2(CCN(Cc3ccccc3OC)CC2)CC1
Cc1cc(C(=O)C(=O)NC(C)C)c(C)n1-c1ccc([N+](=O)[O-])cc1
COc1ccc(N2CCN(CCNC(=O)C3CCN(S(=O)(=O)c4cccs4)CC3)CC2)cc1
CCOc1ccc(N2C(=O)CN=C2Nc2ccccc2Cl)cc1
CCCCOC1(c2ccccc2)OC(=O)c2ccccc21 (stereo unspecified)
O=C(Nc1nc2ccccc2n1CCN1CCCCC1)C1CCCCC1
Cc1cccc(NC2=NC(=S)N(c3ccc(C(=O)O)cc3)C23CCCCC3)c1
COc1ccc(/C(O)=C2/C(=O)C(=O)N(CCN3CCOCC3)C2c2ccc(C)cc2)cc1 (stereo unspecified)
O=C(Nc1nnc(C2CC2)s1)c1ccc(S(=O)(=O)c2ccccc2)cc1
COc1ccc(NC(=O)C2(c3ccc(NC(=O)c4ccc(OC(C)=O)cc4)cc3)CCCC2)cc1

AC50, active:
Cc1nn(C)c(Cl)c1NC(=O)OCc1ccc(Cl)cc1Cl 5010 nM
C=CCNc1nc(SCC=C)nc2ccsc12 501 nM
CC(C(=O)NCc1ccc2c(c1)OCO2)N1c2cccc3cccc(c23)S1(=O)=O (stereo unspecified) 1780 nM
CNc1ncnc2ccc(-c3cccc(NS(C)(=O)=O)c3)cc12 316 nM
N#Cc1c(-c2ccccc2)cc(C2CC2)nc1SCC(=O)c1cccs1 562 nM
COc1cccc(-c2noc(-c3cccnc3)n2)c1 2820 nM
CN(C)Cc1ccccc1-c1nc(N(C)C)c2ccccc2n1 1260 nM
CCNC(=O)c1c(NC(C)=O)sc2c1CCCC2 1260 nM
C/C(=N\NC(N)=S)c1ccc[nH]1 3160 nM
CC(=O)c1ccc(OC(=O)C2c3ccccc3Oc3ccccc32)cc1 4470 nM
Cc1nc(Oc2ccc(Cl)cc2)c2oc3ccccc3c2n1 141 nM
COc1ccccc1/C=C/C(=O)c1c2c(c(C)[nH]c1=O)CCCC2 12600 nM
O=C(Nc1ccc(F)cc1Cl)c1ccc2c(=O)n3c(nc2c1)CCCCC3 5010 nM
c1cncc(-c2nc(NCc3cccs3)c3ccccc3n2)c1 316 nM
N#Cc1cccc(-c2nc(NCc3ccccc3)c3ccccc3n2)c1 398 nM
Cc1nc2cnc(N3CCN(C)CC3)nc2n(C)c1=O 12600 nM
COc1ccccc1NC(=O)Nc1nc(-c2cccnc2)nc2ccccc12 2510 nM
COc1ncc2nc(-c3ccc(Cl)cc3)c(=O)n(-c3ccccc3)c2n1 1580 nM
N#C/C(=C\c1cc(Cl)cc(Cl)c1O)C(=O)NC1CCCCC1 5010 nM
CCCCCCCCC[n+]1cccc2c3ccccc3ccc21 15800 nM
Cc1ccc(OCC(=O)Nc2ccc(Cl)cc2)c(-n2nc3ccccc3n2)c1 3550 nM
O=C(/C=C\c1ccc(O)c(O)c1)OCCc1ccccc1 1000 nM
N#C/C(=C\c1ccccc1)c1nc2ncccc2[nH]1 1260 nM
Cc1cccc(CNc2cc(-c3ccc(N(C)C)cc3)ncn2)c1 1000 nM
Cc1ccc(-n2c(CCC(=O)O)ccc2-c2cccs2)cc1C 14100 nM
COc1cccc(-c2nc(NCc3cccs3)c3ccccc3n2)c1 316 nM
O=[N+]([O-])c1ccc2nc(-c3ccccc3)n(OCc3ccc(Cl)cc3)c2c1 2240 nM
Cc1cc(N2CCOCC2)ncc1[N+](=O)[O-] 10000 nM
NC(N)=NC(=O)c1nc(Cl)c(N2CCCCCC2)nc1N 1000 nM
N#Cc1cccc(-c2nc(Nc3ccccc3)c3ccccc3n2)c1 1260 nM
Cc1cccc(NC(=S)NC(=O)CCc2ccccc2)c1 6310 nM
COc1ccc2[nH]cc(CCNc3cc(-c4cccnc4)ncn3)c2c1 3160 nM
O=C(Nc1cccc(C(F)(F)F)c1)c1ccc(Cn2cc(Br)cn2)o1 2000 nM
c1ccc(CNc2ccnc(-c3ccc4c(c3)OCO4)n2)cc1 398 nM
CC(=O)NCCNc1ncncc1-c1ccccc1CN(C)C 25100 nM
O=C(Nc1ccc(Nc2ccc3c(c2)C(=O)c2ccccc2C3=O)c2c1C(=O)c1ccccc1C2=O)c1ccccc1 1580 nM
O=C(COc1ccccc1Cl)Nc1cc(Cl)ccc1Oc1ccccc1 2510 nM
COC(=O)[C@@H]1C[C@H]1[C@@H](NC(=O)Oc1ccc(F)cc1)c1ccccc1 3160 nM
Clc1ccc([C@H](Cn2ccnc2)OCc2csc3c(Cl)cccc23)c(Cl)c1 6310 nM
COCCNc1nc(-c2cccc(NS(C)(=O)=O)c2)nc2ccccc12 3160 nM
CS(=O)(=O)Nc1cccc(-c2ccc3ncnc(NC4CC4)c3c2)c1 631 nM
Cc1cc(SC(C)C(=O)Nc2c(C)n(C)n(-c3ccccc3)c2=O)nc2ccccc12 (stereo unspecified) 1000 nM
O=C(Nc1ccc(Cl)cc1)OCCn1nnnc1C(c1ccccc1Cl)N1CCOCC1 (stereo unspecified) 15800 nM
Cc1cccc(CNc2nc(-c3ccccc3CN(C)C)nc3ccccc23)c1 3160 nM
Cc1ccccc1-c1nccc(-n2ccnc2)n1 79.4 nM

activity, negative = inhibition, inactive:
Cc1c(Cl)cccc1NC(=O)C[C@H]1Sc2ccccc2NC1=O -23.2% [at 2.29 µM]
C/C=C\C1=C(CO)C(=O)C2O[C@]2(CC=C(C)C)C1=O (stereo partly specified) -6.49% [at 11.4 µM]
CCN(CC(=O)O)CC(=O)O -5.21% [at 11.4 µM]
Oc1ccc(Cl)cc1Cc1cc(Cl)cc(Cc2cc(Cl)ccc2O)c1O -23.8% [at 2.29 µM]
Cc1cc(C)c2nc3c(c([C@H](O)[C@@H]4CCCCN4)c2c1)CC/C3=C/c1ccc(Cl)cc1 -20.6% [at 11.4 µM]
Cc1ccc(S(=O)(=O)N[C@H]2COC(=O)C/C=C\[C@@H](C)[C@H](NS(=O)(=O)c3ccc(C)cc3)COC(=O)[C@H](C)NC(=O)C/C=C\[C@H]2C)cc1 -1.96% [at 11.4 µM]
COc1ccc([C@@H](Nc2ncccn2)c2cc3c(cc2O)OCO3)cc1 -14.3% [at 2.29 µM]
Cc1cc(Cc2cc(C)cc(C(C)(C)C)c2O)c(O)c(Cc2cc(C)cc(C(C)(C)C)c2O)c1 -15.6% [at 2.29 µM]
N[C@@H](CSC(=O)c1ccccc1)C(=O)O -14.7% [at 11.4 µM]
COC(=O)C/C=C\[C@@H](C)[C@@H](/C=N\O[C@@H](C)c1cc(-c2c(C)cc(C)cc2C)no1)OC -3.54% [at 11.4 µM]
CN1C(=O)C[C@H](c2ccccc2)C1=O -13.8% [at 25.6 µM]
CC[C@@]12CCCN3CCc4c(n(c5ccccc45)C(=O)C1)[C@H]32 -9.85% [at 2.29 µM]
OCCCN=C1CCCCC1 -9.6% [at 11.4 µM]
Cn1c(=O)c2c(nc(NCCNc3nc4c(c(=O)n(C)c(=O)n4C)n3C)n2C)n(C)c1=O -0.53% [at 11.4 µM]
Cc1ccc(S(=O)(=O)N[C@H]2COC(=O)C/C=C\[C@@H](C)COC(=O)C/C=C\[C@@H]2C)cc1 0.253% [at 11.4 µM] and 8.99% [at 11.4 µM]
